The source of these data is PubChem BioAssay.

Activity calls are given as the source filed them.

In experiment [1] the test system is Plasmodium falciparum Sir2 (PF13_0152, Sir2A). The experiment is described as follows: Plasmodium falciparum Sir2A binding compounds – biochemical, small-molecule microarray, 635 nm fluorescence, primary screen (AID 1098).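 Further: score merges spot fluorescence intensity with its signal-to-noise ratio.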 The conditions noted are these: fluorescence 635 nm, higher = more signal.
The nature of experiment [2]: probe aDKK1 binding to arrayed compounds – biochemical, biotinylated probe, 635/667 nm fluorescence, primary screen (AID 1099).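 Further: score merges 667nm spot fluorescence with signal to noise across triplicate slides.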 The conditions noted are these: small-molecule microarray, higher = more signal.
The nature of experiment [3]: probe aCHRDL2 binding to arrayed compounds – biochemical, biotinylated probe, 635/667 nm fluorescence, primary screen (AID 1100). The note with it: small-molecule microarray, higher = more signal.
The nature of experiment [4]: change in splice reporter luminescence, either direction, cell-based, HEK293, spliceosome inhibition project, primary screen (AID 1101).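 Further: HEK293 cells carrying a splicing-competent luciferase reporter gene; test concentration not given here.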 The note with it: HEK293 splicing luciferase reporter, 24 h, higher = more signal, called active from +8 up or from −8 down. (A reporter such as luciferase makes a cellular process visible.)
Experiment [5] has as its target Fibroblast growth factor 10 (Homo sapiens) (UniProt O15520). Kind of experiment: compounds binding fibroblast growth factor 10 – biochemical, small-molecule microarray, 635 nm fluorescence, primary screen (AID 1102). The conditions noted are these: FGF10 binding, fluorescence 635 nm, higher = more signal.
Experiment [6] deals with glycogen synthase kinase-3 (GSK3A per assay name; protocol says GSK3B). The experiment is described as follows: compounds binding glycogen synthase kinase-3 – biochemical, small-molecule microarray, 635 nm fluorescence, GSK3A, primary screen (AID 1103). Further: the record names both GSK3A and GSK3B. The note with it: fluorescence 635 nm, higher = more signal.
Experiment [7] addresses Epidermal growth factor receptor (Homo sapiens) (UniProt P00533). The experiment is described as follows: compounds binding epidermal growth factor receptor – biochemical, small-molecule microarray, 635 nm fluorescence, primary screen (AID 1104).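 Further: score merges 667 nm emission intensity with spot signal to noise over triplicate slides.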 The note with it: EGFR binding, higher = more signal.
Experiment [8] addresses Follistatin-related protein 3 (Homo sapiens) (UniProt O95633). The experiment is described as follows: compounds binding follistatin-related protein 3 – biochemical, small-molecule microarray, 635 nm fluorescence, primary screen (AID 1105).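 Further: score merges emission near 667 nm and signal to noise per printed spot across three slides.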 The note with it: FSTL3 binding, higher = more signal.
In experiment [9] the target is Dickkopf-related protein 1 (Homo sapiens) (UniProt O94907). Kind of experiment: small molecules binding DKK1 protein – biochemical, small-molecule microarray, 635 nm fluorescence scan, primary screen (AID 1106).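 Further: score merges emission near 667 nm with signal to noise over three replicate slides.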 The conditions noted are these: higher = more signal.
Chain of Dickkopf-related protein 1 (Homo sapiens) (O94907 whole entry, looked up): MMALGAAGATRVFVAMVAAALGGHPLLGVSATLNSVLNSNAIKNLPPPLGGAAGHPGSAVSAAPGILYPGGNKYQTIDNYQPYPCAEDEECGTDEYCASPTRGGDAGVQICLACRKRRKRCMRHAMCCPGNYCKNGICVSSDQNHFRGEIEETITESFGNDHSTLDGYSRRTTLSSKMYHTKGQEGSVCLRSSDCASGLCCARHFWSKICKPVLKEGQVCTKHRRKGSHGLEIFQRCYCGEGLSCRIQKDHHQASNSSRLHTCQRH
Experiment [10] concerns Inhibin beta A chain (activin A). The experiment is described as follows: small molecules binding activin A – biochemical, small-molecule microarray, 635 nm fluorescence scan, primary screen (AID 1107).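 Further: mouse activin A protein probed at 4.33 µg/mL on printed slides; score merges bound-protein fluorescence near 667 nm with spot signal-to-noise.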 The note with it: INHBA, higher = more signal.
Experiment [11] deals with Human papillomavirus type 1a protein E7 (residues 44-93). The experiment is described as follows: small molecules binding HPV E7 44-93 – biochemical, small-molecule microarray, residues 44-93, 635 nm fluorescence, primary screen (AID 1108).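 Further: E7 fragment applied at 1 µg/mL in TBST for 1 h at 4 C; score combines spot fluorescence with its signal to noise ratio.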 The conditions noted are these: fluorescence 635 nm, higher = more signal.
Experiment [12] in a line: hepatitis C replication reporter changes, two-sided – Huh7 cells, luciferase reporter, HCV replication inhibitor project, primary screen (AID 1109).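 Further: huh7 hepatoma cells harbouring a luciferase neomycin HCV replicon reporter; luciferase luminescence as measure of HCV replicon replication; test concentration not given here.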 The note with it: Huh7 HCV replicon luciferase reporter, 48 h; higher = more signal.
For experiment [13], the target named is Left-right determination factor 2 (Homo sapiens) (UniProt O00292). The experiment is described as follows: small molecules binding LEFTY2 protein – biochemical, small-molecule microarray, 635 nm fluorescence scan, primary screen (AID 1110). The note with it: higher = more signal.
Chain of Left-right determination factor 2 (Homo sapiens) (O00292 whole entry, looked up): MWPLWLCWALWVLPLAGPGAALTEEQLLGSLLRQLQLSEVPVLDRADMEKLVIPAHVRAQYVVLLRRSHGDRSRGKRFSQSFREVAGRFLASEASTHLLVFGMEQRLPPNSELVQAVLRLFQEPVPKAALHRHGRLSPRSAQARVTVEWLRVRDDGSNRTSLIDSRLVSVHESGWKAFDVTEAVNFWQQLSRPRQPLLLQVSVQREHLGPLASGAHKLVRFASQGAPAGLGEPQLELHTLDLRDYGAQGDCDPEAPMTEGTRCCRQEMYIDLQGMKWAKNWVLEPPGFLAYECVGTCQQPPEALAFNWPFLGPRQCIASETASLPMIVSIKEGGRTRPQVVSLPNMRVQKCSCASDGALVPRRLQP
Experiment [14] concerns the target Calmodulin-1 (Homo sapiens) (UniProt P0DP23). The experiment is described as follows: small molecules binding calmodulin-1 with EGTA – biochemical, small-molecule microarray, Cy5-labelled CALM1, profiling panel (AID 1111).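 Further: labelled calmodulin applied in Tris saline Tween buffer holding calcium plus EGTA and DTT.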 The conditions noted are these: Cy5-CALM1 binding fluorescence, higher = more signal.
Experiment [15] has the same target. Kind of experiment: small molecules binding Ca-loaded calmodulin-1 – biochemical, small-molecule microarray, Cy5-labelled CALM1, plus calcium, artefact control for SMM control-protein annotation, profiling panel (AID 1112).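 Further: score merges spot fluorescence with signal to noise from triplicate slides.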 The note with it: Cy5-CALM1 binding fluorescence, higher = more signal.
The nature of experiment [16]: probe aWnt5a binding to arrayed compounds – biochemical, biotinylated probe, 635/667 nm fluorescence, primary screen (AID 1113).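 Further: score merges 667 nm fluorescence intensity with signal-to-noise per printed feature.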 The conditions noted are these: small-molecule microarray, higher = more signal.
Experiment [17] is described as follows: probe aShh binding to arrayed compounds – biochemical, biotinylated probe, 635/667 nm fluorescence, primary screen (AID 1114).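 Further: probe is biotin-labelled aShh protein from a stem cell growth factor screen; measures binding of labelled protein to compounds printed on the slide; score merges feature fluorescence at 667 nm with signal-to-noise.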 The note with it: small-molecule microarray, higher = more signal.
Experiment [18] can be described thus: probe aNog binding to arrayed compounds – biochemical, biotinylated probe, 635/667 nm fluorescence, primary screen (AID 1115).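 Further: probe is biotinylated aNog protein used at 0.15 µg/mL for 1 h at 4 C; z-score combines 667 nm fluorescence of each spot with its signal to noise.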 The conditions noted are these: small-molecule microarray, higher = more signal.
The target of experiment [19] is Torsin-1A-interacting protein 1 (Homo sapiens) (UniProt Q5JTV8). The experiment is described as follows: compound microarray binding of lysate hLAP1 – cell lysate, small-molecule microarray, COS7 lysate, 635/667 nm fluorescence, primary screen (AID 1116). The note with it: 635 nm fluorescence, higher = more signal.
Chain of Torsin-1A-interacting protein 1 (Homo sapiens) (Q5JTV8 whole entry, looked up): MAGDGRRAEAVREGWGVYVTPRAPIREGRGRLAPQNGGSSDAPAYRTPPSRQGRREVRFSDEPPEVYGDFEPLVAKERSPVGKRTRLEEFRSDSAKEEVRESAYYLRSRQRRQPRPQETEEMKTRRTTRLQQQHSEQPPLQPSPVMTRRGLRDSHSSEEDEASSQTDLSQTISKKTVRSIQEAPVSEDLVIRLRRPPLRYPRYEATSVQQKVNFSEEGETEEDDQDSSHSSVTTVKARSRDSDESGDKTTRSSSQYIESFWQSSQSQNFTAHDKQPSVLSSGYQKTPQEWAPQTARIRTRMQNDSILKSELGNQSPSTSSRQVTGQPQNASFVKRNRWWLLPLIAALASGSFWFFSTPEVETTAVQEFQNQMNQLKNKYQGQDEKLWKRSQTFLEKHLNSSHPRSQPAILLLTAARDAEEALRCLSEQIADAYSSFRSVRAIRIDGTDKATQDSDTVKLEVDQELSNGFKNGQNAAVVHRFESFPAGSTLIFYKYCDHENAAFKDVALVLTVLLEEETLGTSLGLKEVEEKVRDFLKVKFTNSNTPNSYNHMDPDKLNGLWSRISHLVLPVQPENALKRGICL
The target in experiment [20] is Alpha-bungarotoxin (Bungarus multicinctus) (UniProt P60615). The experiment is described as follows: compounds binding labelled alpha-BTX control protein – biochemical, small-molecule microarray, Alexa647 label, 635/667 nm fluorescence, artefact control for SMM control protein annotation, profiling panel (AID 1117). The conditions noted are these: alpha-BTX-A647 binding fluorescence, higher = more signal.
Chain of Alpha-bungarotoxin (Bungarus multicinctus) (P60615 whole entry, looked up): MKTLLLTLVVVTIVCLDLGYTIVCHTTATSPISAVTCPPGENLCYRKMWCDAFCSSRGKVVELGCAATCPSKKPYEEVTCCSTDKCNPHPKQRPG

Chain of Follistatin-related protein 3 (Homo sapiens) (O95633 whole entry, looked up): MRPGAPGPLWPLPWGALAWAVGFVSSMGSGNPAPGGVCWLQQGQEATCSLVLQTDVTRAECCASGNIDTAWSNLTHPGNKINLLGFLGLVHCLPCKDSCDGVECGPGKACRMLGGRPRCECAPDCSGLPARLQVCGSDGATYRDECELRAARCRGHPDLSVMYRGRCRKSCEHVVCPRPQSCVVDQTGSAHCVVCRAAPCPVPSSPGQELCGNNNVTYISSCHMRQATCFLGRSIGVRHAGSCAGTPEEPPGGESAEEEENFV
Chain of Fibroblast growth factor 10 (Homo sapiens) (O15520 whole entry, looked up): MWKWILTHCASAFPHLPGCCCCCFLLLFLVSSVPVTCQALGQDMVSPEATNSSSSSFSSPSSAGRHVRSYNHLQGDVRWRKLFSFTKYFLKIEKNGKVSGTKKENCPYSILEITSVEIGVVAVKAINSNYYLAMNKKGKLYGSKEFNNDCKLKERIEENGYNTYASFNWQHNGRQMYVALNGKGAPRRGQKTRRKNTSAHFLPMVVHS
Chain of Epidermal growth factor receptor (Homo sapiens) (P00533 whole entry, looked up): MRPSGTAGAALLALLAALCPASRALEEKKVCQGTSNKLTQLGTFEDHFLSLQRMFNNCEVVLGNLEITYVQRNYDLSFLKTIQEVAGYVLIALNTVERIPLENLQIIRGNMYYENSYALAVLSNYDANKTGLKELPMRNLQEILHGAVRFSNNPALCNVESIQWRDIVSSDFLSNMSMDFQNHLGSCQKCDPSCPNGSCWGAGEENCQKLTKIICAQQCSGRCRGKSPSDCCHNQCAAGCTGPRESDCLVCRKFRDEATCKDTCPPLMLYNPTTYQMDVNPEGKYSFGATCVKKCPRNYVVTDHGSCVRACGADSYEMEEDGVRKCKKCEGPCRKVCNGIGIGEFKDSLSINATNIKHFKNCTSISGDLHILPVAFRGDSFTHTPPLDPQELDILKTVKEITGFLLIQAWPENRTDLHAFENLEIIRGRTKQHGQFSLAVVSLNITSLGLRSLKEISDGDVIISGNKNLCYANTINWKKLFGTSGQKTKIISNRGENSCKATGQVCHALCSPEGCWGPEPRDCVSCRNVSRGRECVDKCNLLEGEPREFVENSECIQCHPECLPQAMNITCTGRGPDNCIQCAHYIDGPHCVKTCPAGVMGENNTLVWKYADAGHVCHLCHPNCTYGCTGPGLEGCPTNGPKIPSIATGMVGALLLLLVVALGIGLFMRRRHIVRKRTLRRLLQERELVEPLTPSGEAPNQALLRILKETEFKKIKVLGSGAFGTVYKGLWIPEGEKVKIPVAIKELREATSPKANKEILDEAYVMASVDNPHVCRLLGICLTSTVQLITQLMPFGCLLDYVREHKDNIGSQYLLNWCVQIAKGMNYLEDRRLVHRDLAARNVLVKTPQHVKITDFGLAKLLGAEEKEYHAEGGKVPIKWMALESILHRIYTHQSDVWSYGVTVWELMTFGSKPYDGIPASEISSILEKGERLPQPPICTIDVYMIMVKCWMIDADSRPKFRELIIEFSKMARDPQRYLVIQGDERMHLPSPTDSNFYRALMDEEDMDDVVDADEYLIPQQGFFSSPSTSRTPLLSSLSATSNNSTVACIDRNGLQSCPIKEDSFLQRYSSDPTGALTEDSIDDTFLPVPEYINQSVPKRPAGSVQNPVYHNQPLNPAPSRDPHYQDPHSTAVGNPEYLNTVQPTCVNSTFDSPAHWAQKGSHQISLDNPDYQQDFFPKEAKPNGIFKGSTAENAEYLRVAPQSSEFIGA

Consider `CC(C)N1CC=CC23O[C@@H]4/C=C\CCCOC(=O)C4[C@H]2C(=O)N(CCO)[C@@H]3C1=O` (stereo not given in full), for which the composite z-score is 1.01 in experiment [1]; 0.155 in experiment [2]; 0.677 in experiment [3]; -0.363 in [5]; -0.456 in experiment [6]; -1.02 in experiment [7]. For the same compound, the composite z-score in experiment [8] was -0.516; in [9], -1.08; in [10] it was 1.45; in [11] it was -0.526; in experiment [13] it was -0.999; in experiment [14] it was -0.428. For the same compound, the composite z-score in experiment [15] was -0.793; in [16] it was -0.188; in experiment [17], -0.0769; in [18], -0.0624; in experiment [19] it was 2.9; in experiment [20], -0.493. Also, the z-score was -1.84 (inactive) in experiment [4] and -0.648 in experiment [12].

With `CO[C@H]1COC(=O)[C@H](Cc2ccccc2)NC(=O)CC=C[C@@H](C)[C@H](OC)COC(=O)CC=C[C@@H]1C`, the composite z-score was 0.143 in experiment [1]; 0.077 in [2]; -0.473 in experiment [3]; 0.323 in experiment [5]; 0.418 in experiment [6]; 0.44 in [7]. The composite z-score in experiment [8] is 0.532; in experiment [9], 0.898; in [10] it was -0.405; in [11] it was 0.482; in experiment [13], 1.11; in experiment [14], -0.0075. Further, the composite z-score in experiment [15] was -0.61; in experiment [16], -0.134; in experiment [17] it was 0.0022; in experiment [18], -0.0682; in experiment [19], 0.311; in experiment [20], 0.426. The z-score in experiment [4] is -0.875 (inactive); in [12], 0.401.

Take `C=CC[C@]1(C(=O)NCC(O)CO)N=C(c2ccc(OCCCO)cc2)O[C@H]1c1ccccc1` (stereo not given in full): the composite z-score in [1] is 1.23; in experiment [2] it was 1.21; in experiment [3], 1.3; in [5] it was -0.159; in experiment [6], 0.321; in [7], -1.48. Besides, the composite z-score in experiment [8] was -1.7; in experiment [9], -0.296; in experiment [10], 0.236; in experiment [11], -0.72; in experiment [13] it was -0.418; in experiment [14] it was 1.66. Also, the composite z-score in experiment [15] was 1.12; in experiment [16], -0.0286; in experiment [17] it was 0.108; in experiment [18], 0.402; in experiment [19], 3.97; in [20], 1.29. Also, the z-score in [4] is 0.164 (inactive); in [12] it was -0.294.

With `O=C1c2ccccc2[C@](Cc2ccccc2I)(C(=O)NCC(F)(F)F)[C@H](c2ccc(CO)cc2)N1Cc1ccccc1C(F)(F)F`, the composite z-score in experiment [1] was 0.795; in [2], -0.582; in experiment [3], -0.243; in [5], 0.222; in [6], 0.926; in [7] it was 0.106. In addition, the composite z-score was 0.523 in [8]; 0.0221 in experiment [9]; -0.33 in experiment [10]; 0.517 in [11]; 0.13 in [13]; 1.47 in [14]. The composite z-score was 0.296 in experiment [15]; -0.149 in experiment [16]; 0.164 in experiment [17]; -0.0101 in experiment [18]; 0.857 in experiment [19]; 0.449 in experiment [20]. For the same compound, the z-score in experiment [4] was 0.133 (inactive); in experiment [12] it was -0.326.

As for `CC(C)NC(=O)[C@@]1(Cc2ccccc2I)c2ccccc2C(=O)N(C2CCCCC2)[C@H]1c1ccc(CO)cc1`, the composite z-score in experiment [1] amounted to 1.02; in [2], 0.65; in experiment [3], 0.793; in [5], 1.1; in experiment [6] it was 1.2; in experiment [7], 0.118. Besides, the composite z-score came to 1.35 in [8]; 0.4 in experiment [9]; 0.386 in experiment [10]; 1.46 in experiment [11]; 0.398 in [13]; 1.48 in experiment [14]. For the same compound, the composite z-score in experiment [15] was 0.458; in experiment [16], -0.0792; in [17] it was 0.448; in experiment [18], 0.982; in experiment [19], 0.977; in experiment [20], 1.32. Further, the z-score in experiment [4] is 0.129 (inactive); in experiment [12], -1.21.

As to `CC(C)=C1C(=O)C(c2ccccc2)=C2CN3C(=O)N(CCc4ccccc4)C(=O)[C@]3(Cc3ccccc3)[C@H]21`, the composite z-score is -0.34 in experiment [1]; 0.809 in experiment [2]; 1.25 in [3]; -0.316 in experiment [5]; -0.121 in experiment [6]; -0.972 in experiment [7]. Moreover, the composite z-score in experiment [8] is -0.356; in experiment [9] it was -1.86; in [10] it was 0.64; in experiment [11] it was -1.85; in experiment [13] it was -1.54; in experiment [14], 1.31. Moreover, the composite z-score was 0.197 in experiment [15]; -0.0384 in [16]; 0.251 in [17]; -0.408 in [18]; -0.0829 in experiment [19]; -0.496 in experiment [20]. The z-score in [4] was 0.514 (inactive); in [12], 0.219.

As to `COc1ccc(CCN2C(=O)[C@@]3(c4ccc([N+](=O)[O-])cc4)CC(=O)N(CC45CC6CC(CC(C6)C4)C5)[C@@H]3c3ccc(CO)cc32)cc1`, the composite z-score in experiment [1] is 1.42; in experiment [2] it was 0.463; in [3], 0.761; in [5], -0.212; in [6], 0.592; in [7], -0.645. For the same compound, the composite z-score in experiment [8] was -0.203; in experiment [9] it was -0.369; in experiment [10] it was 0.718; in experiment [11], -0.047; in [13], 0.16; in experiment [14], 0.207. Also, the composite z-score in experiment [15] is -0.474; in experiment [16], -0.0101; in experiment [17], -0.181; in experiment [18] it was -0.476; in [19], 0.352; in experiment [20], 0.119. For the same compound, the z-score is -0.604 (inactive) in experiment [4] and -0.673 in experiment [12].

For the compound `Cc1ccc(S[C@]2(C(=O)NC3CC3)CC(=O)N(Cc3cc(C(F)(F)F)cc(C(F)(F)F)c3)[C@@H]2c2ccc(CO)cc2)cc1`, the composite z-score in experiment [1] is 0.259; in [2], -0.212; in [3] it was 0.0275; in experiment [5] it was 0.295; in experiment [6] it was 0.57; in [7], 0.196. In addition, the composite z-score is 0.811 in experiment [8]; 0.245 in [9]; 0.709 in experiment [10]; 0.892 in [11]; 0.267 in experiment [13]; -0.125 in experiment [14]. The composite z-score in [15] was -0.493; in experiment [16], -0.175; in experiment [17], -0.174; in experiment [18], -0.491; in experiment [19] it was -0.0118; in experiment [20], 0.296. Also, the z-score was 0.434 (inactive) in [4] and -1.17 in experiment [12].
